About 83,000 compounds went through this panel and 20% of them were active in at least one assay; those are over-represented in the sample as a whole.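 Note: values are percent growth. 100 is the growth of untreated cells, values between 100 and 0 indicate rising inhibition; between -100 and 0 indicates cell death.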 Values without a mark were called inactive. The source made the active and inactive calls. How the source made its calls: active means growth percent below 10; inactive means the rest.

For one experiment, the system named is U251 CNS. Description: NCI-60 one-dose screen, 48 h (100 = growth as untreated, 0 = no growth, -100 = all killed). Particulars: 10 µM unless noted.
As for `CC(C)CNc1nc(N=[N+]=[N-])nc(NCC(C)C)n1`, the growth is 61.9% [100 µM].
For the molecule `CCCCCCCSc1ncnc2[nH]ncc12`, the growth was 38.3%.
Still for that read-out and setting: as for `COC(=O)[C@H](Cc1cn(C)cn1)NC(=O)[C@H](Cc1ccccc1)NC(=O)Nc1cc(C(F)(F)F)cc(C(F)(F)F)c1`, the figure is -95.6% [100 µM] (active); as for `CC[N+](CCCCCCCCCC[N+](CC)(c1ccccn1)c1ccccn1)(c1ccccn1)c1ccccn1`, 6.56% (active); as for `CCCCCCC(CC#N)(CCC)CCCC` (stereo not given), 104%.
On the same count and under the same terms, as for `O=C1NC(=O)/C(=C\c2ccco2)S1`, the figure is 101%; as for `Cc1sc2nc3c4ccccc4c(NCCCN(C)C)nn3c(=O)c2c1C`, 55.8%.
Same read-out and setting: as for `COc1ccc([N+](=O)[O-])c(S(=O)(=O)c2ccc(Cl)cc2)n1`, the figure is 95.6%.
Turning to `COc1ccc(NC(=O)c2ccccc2-c2ccccc2)c(C(N)=O)c1`, the growth is 45.9%.
Same read-out and setting: as for `CCCCCc1c(C)[nH]c(/C=C2\N=C(c3ccc[nH]3)C=C2Oc2ccccc2)c1C`, the figure is -99.6% [100 µM] (active); as for `COc1ccc(NC(=O)[C@@H]2C[C@H]2c2ccccc2)c(C(N)=O)c1`, 97.2%; as for `COc1cc(-c2n[nH]nc2-c2ccccn2)cc(OC)c1OC`, 106%.
Consider `COC(=O)[C@H](Cc1cnc[nH]1)NC(=O)[C@@H](NC(=O)Nc1cc(C(F)(F)F)cc(C(F)(F)F)c1)C(C)C`, for which the growth was -96.8% [100 µM] (active).
Still for that read-out and setting: under `O=C1C(=O)/C(=C/c2ccccc2)CCCCCC/C1=C/c1ccccc1` stands 11%; under `O=C(Nc1ccc(Cl)cc1)Nc1nc2ccc(OC(F)(F)F)cc2o1`, 83.1%; under `COc1ccc(N2CCN(CC(=O)N3CCN(c4nnc(-c5ccccc5)c(-c5ccccc5)n4)CC3)CC2)cc1`, 46.7%.
The same measure, in the same setting: under `CCCCCCCCCCCCCCCCNC(=O)Nc1ccc2ccccc2c1` stands 105%; under `FCc1ncc(-c2ccc(C(F)(F)F)cc2)c(NC2CCCCCC2)n1`, -29.7% [100 µM] (active); under `O=Cc1ncc(-c2ccc(C(F)(F)F)cc2)c(NC2CCCCCC2)n1`, -98.2% [100 µM] (active).
As to `COC(=O)[C@H](Cc1cn(C)cn1)NC(=O)[C@@H](NC(=O)Nc1cc(C(F)(F)F)cc(C(F)(F)F)c1)C(C)C`, the growth was -95.3% [100 µM] (active).
The same measure, in the same setting: under `CSc1nc(-c2ccc(O)cc2O)c2c(=O)[nH]c(Nc3ccc(S(=O)(=O)Nc4nc(C)cc(C)n4)cc3)nc2n1` stands 100%.
As for `CC(C)OP(=O)(OC(C)C)c1ncc(-c2ccc(C(F)(F)F)cc2)c(NC2CCCCCC2)n1`, the growth is -87.4% [33.3 µM] (active).
The same measure, in the same setting: as for `NS(=O)(=O)c1ccc(-n2nc(-c3ccc(Br)cc3)ccc2=O)cc1`, the figure is 11.2% [100 µM]; as for `CC1CC=CCC1C1OCC(C)(C)CO1` (stereo not given), 92.9%; as for `N[C@H](CS)C(=O)O`, 105%.
The same measure, in the same setting: under `CCCCCc1c(C)[nH]c(/C=C2\N=C(c3ccc[nH]3)C=C2Oc2ccc(Cl)cc2)c1C` stands -94.9% [100 µM] (active); under `[N-]=[N+]=NCc1ncc(-c2ccc(C(F)(F)F)cc2)c(NC2CCCCCC2)n1`, 73% [50 µM].
With `COc1ccc(-c2nnc3c4[nH]cnc4ncn23)c(OC)c1`, the growth is 41.1%.
The same measure, in the same setting: as for `C1CCC(C(CC2CCCCN2)C2CCCCC2)CC1` (stereo not given), the figure is -61.3% (active).
Same read-out and setting: under `CCOC(=O)c1sc(NC(=O)COc2cccc(/C=C3\Cc4ccc(Cl)cc4C3=O)c2)nc1C` stands 99.4%; under `CCCCCCCC[Si](OCC)(OCC)OCC`, 98.9%; under `CCOc1cc(CCNS(=O)(=O)c2ccc(C)cc2)c(C(C)=O)cc1OCC`, 86.4% [100 µM].
On the same count and under the same terms, under `CC(=O)c1ccc(NS(=O)(=O)c2ccc([N+](=O)[O-])cc2)cc1` stands 103%; under `COC(=O)[C@H](CCCCNC(=O)OCc1ccccc1)NC(=O)[C@@H](NC(=O)Nc1cc(C(F)(F)F)cc(C(F)(F)F)c1)C(C)C`, -88% [100 µM] (active).
For `O=C(/C=C/c1c(-c2ccccc2)[nH]c2ccccc12)S(=O)(=O)c1ccccc1`, the growth is 76.5%.
Still for that read-out and setting: as for `CCOC(=O)C(C(=O)OCC)C1CCCCC1`, the figure is 86%; as for `CNc1nc(NC2CCCC2)nc(Sc2ccc(OC)cc2)n1`, 25.8% [100 µM]; as for `O=c1sc2ncnc3ncn1c32`, 87.4%.
Still for that read-out and setting: as for `Cc1nn2c(/C=C3/C(=O)Nc4cc(Cl)ccc43)c(-c3ccccc3)nc2s1`, the figure is -19.9% (active); as for `Nc1nc2c(nnn2Cc2ccc(Cl)c(Cl)c2)c(=O)[nH]1`, 96.6%.

The next experiment concerns PC-3 prostate. The description is as above. The following applies: 10 µM unless noted.
Consider `CC(C)CNc1nc(N=[N+]=[N-])nc(NCC(C)C)n1`, for which the growth was 23.3% [100 µM].
As to `CCCCCCCSc1ncnc2[nH]ncc12`, the growth was 78.8%.
Regarding `COC(=O)[C@H](Cc1cn(C)cn1)NC(=O)[C@H](Cc1ccccc1)NC(=O)Nc1cc(C(F)(F)F)cc(C(F)(F)F)c1`, the growth is -95.6% [100 µM] (active).
Still for that read-out and setting: under `CC[N+](CCCCCCCCCC[N+](CC)(c1ccccn1)c1ccccn1)(c1ccccn1)c1ccccn1` stands 2.94% (active).
Same read-out and setting: under `CCCCCCC(CC#N)(CCC)CCCC` (stereo not given) stands 92.2%; under `O=C1NC(=O)/C(=C\c2ccco2)S1`, 101%; under `Cc1sc2nc3c4ccccc4c(NCCCN(C)C)nn3c(=O)c2c1C`, 50.9%.
Still for that read-out and setting: under `COc1ccc([N+](=O)[O-])c(S(=O)(=O)c2ccc(Cl)cc2)n1` stands 92.3%; under `COc1ccc(NC(=O)c2ccccc2-c2ccccc2)c(C(N)=O)c1`, 32.8%.
Regarding `CCCCCc1c(C)[nH]c(/C=C2\N=C(c3ccc[nH]3)C=C2Oc2ccccc2)c1C`, the growth was -21.6% [100 µM] (active).
For the molecule `COc1ccc(NC(=O)[C@@H]2C[C@H]2c2ccccc2)c(C(N)=O)c1`, the growth is 90.2%.
As for `COc1cc(-c2n[nH]nc2-c2ccccn2)cc(OC)c1OC`, the growth is 82.1%.
Regarding `COC(=O)[C@H](Cc1cnc[nH]1)NC(=O)[C@@H](NC(=O)Nc1cc(C(F)(F)F)cc(C(F)(F)F)c1)C(C)C`, the growth is -93.2% [100 µM] (active).
The same measure, in the same setting: as for `O=C1C(=O)/C(=C/c2ccccc2)CCCCCC/C1=C/c1ccccc1`, the figure is 55.4%.
Same read-out and setting: as for `O=C(Nc1ccc(Cl)cc1)Nc1nc2ccc(OC(F)(F)F)cc2o1`, the figure is 44.7%.
On the same count and under the same terms, as for `COc1ccc(N2CCN(CC(=O)N3CCN(c4nnc(-c5ccccc5)c(-c5ccccc5)n4)CC3)CC2)cc1`, the figure is 22%.
Turning to `CCCCCCCCCCCCCCCCNC(=O)Nc1ccc2ccccc2c1`, the growth was 91.5%.
The same measure, in the same setting: as for `FCc1ncc(-c2ccc(C(F)(F)F)cc2)c(NC2CCCCCC2)n1`, the figure is 7.27% [100 µM] (active); as for `O=Cc1ncc(-c2ccc(C(F)(F)F)cc2)c(NC2CCCCCC2)n1`, -81.7% [100 µM] (active); as for `COC(=O)[C@H](Cc1cn(C)cn1)NC(=O)[C@@H](NC(=O)Nc1cc(C(F)(F)F)cc(C(F)(F)F)c1)C(C)C`, -89.6% [100 µM] (active).
Same read-out and setting: under `CSc1nc(-c2ccc(O)cc2O)c2c(=O)[nH]c(Nc3ccc(S(=O)(=O)Nc4nc(C)cc(C)n4)cc3)nc2n1` stands 88%.
Consider `CC(C)OP(=O)(OC(C)C)c1ncc(-c2ccc(C(F)(F)F)cc2)c(NC2CCCCCC2)n1`, for which the growth is -68% [33.3 µM] (active).
Same read-out and setting: as for `NS(=O)(=O)c1ccc(-n2nc(-c3ccc(Br)cc3)ccc2=O)cc1`, the figure is 78.2% [100 µM].
On the same count and under the same terms, under `CC1CC=CCC1C1OCC(C)(C)CO1` (stereo not given) stands 94.9%.
Turning to `N[C@H](CS)C(=O)O`, the growth is 94.1%.
The same measure, in the same setting: under `CCCCCc1c(C)[nH]c(/C=C2\N=C(c3ccc[nH]3)C=C2Oc2ccc(Cl)cc2)c1C` stands 5.67% [100 µM] (active); under `[N-]=[N+]=NCc1ncc(-c2ccc(C(F)(F)F)cc2)c(NC2CCCCCC2)n1`, 35.6% [50 µM]; under `COc1ccc(-c2nnc3c4[nH]cnc4ncn23)c(OC)c1`, 40.7%.
Take `C1CCC(C(CC2CCCCN2)C2CCCCC2)CC1` (stereo not given): the growth is 23.9%.
The same measure, in the same setting: under `CCOC(=O)c1sc(NC(=O)COc2cccc(/C=C3\Cc4ccc(Cl)cc4C3=O)c2)nc1C` stands 103%; under `CCCCCCCC[Si](OCC)(OCC)OCC`, 91.5%; under `CCOc1cc(CCNS(=O)(=O)c2ccc(C)cc2)c(C(C)=O)cc1OCC`, 33.5% [100 µM].
On the same count and under the same terms, under `CC(=O)c1ccc(NS(=O)(=O)c2ccc([N+](=O)[O-])cc2)cc1` stands 93.1%; under `COC(=O)[C@H](CCCCNC(=O)OCc1ccccc1)NC(=O)[C@@H](NC(=O)Nc1cc(C(F)(F)F)cc(C(F)(F)F)c1)C(C)C`, -83.9% [100 µM] (active).
Consider `O=C(/C=C/c1c(-c2ccccc2)[nH]c2ccccc12)S(=O)(=O)c1ccccc1`, for which the growth was 36.5%.
For `CCOC(=O)C(C(=O)OCC)C1CCCCC1`, the growth is 94.3%.
Still for that read-out and setting: under `CNc1nc(NC2CCCC2)nc(Sc2ccc(OC)cc2)n1` stands -7.58% [100 µM] (active).
With `O=c1sc2ncnc3ncn1c32`, the growth is 75.8%.
Same read-out and setting: as for `Cc1nn2c(/C=C3/C(=O)Nc4cc(Cl)ccc43)c(-c3ccccc3)nc2s1`, the figure is 51.1%; as for `Nc1nc2c(nnn2Cc2ccc(Cl)c(Cl)c2)c(=O)[nH]1`, 79.3%.

For the origin of these results see PubChem BioAssay (NCI).
